Assay results taken from PubChem BioAssay (NCI).
Values joined by “and” are separate entries in the source; they are usually repeats but may differ in a detail not shown here. Equal entries are not always repeated. The panel holds about 83,000 compounds, 20% with a hit somewhere; the sample as a whole holds those more often.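 Percent growth is the endpoint: 0 to 100 indicates growth inhibition (40 means 60% inhibition), 0 means no net growth, and negative values indicate cell death.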 Active and inactive are the calls of the source. The calls were made as follows: active = growth percent below 10; inactive = the rest.

How the values were obtained:
Assay in all cases: NCI-60 one-dose screen, 48 h (100 = growth as untreated, 0 = no growth, -100 = all killed)
Conditions in all cases: 10 µM unless noted
NCI-H23 lung = tested on: NCI-H23 lung
NCI-H226 lung = tested on: NCI-H226 lung
HOP-62 NSCLC = tested on: HOP-62 NSCLC
NCI-H460 lung = tested on: NCI-H460 lung
HOP-92 NSCLC = tested on: HOP-92 NSCLC
NCI-H522 lung = tested on: NCI-H522 lung
A549/ATCC NSCLC = tested on: A549/ATCC NSCLC
786-0 renal = tested on: 786-0 renal
COLO 205 colon = tested on: COLO 205 colon
DU-145 prostate = tested on: DU-145 prostate
K-562 leukemia = tested on: K-562 leukemia
MALME-3M melanoma = tested on: MALME-3M melanoma
MDA-MB-231 breast = tested on: MDA-MB-231 breast
RXF 393 renal = tested on: RXF 393 renal
SF-268 CNS = tested on: SF-268 CNS
SF-295 CNS = tested on: SF-295 CNS
UACC-257 melanoma = tested on: UACC-257 melanoma
M14 melanoma = tested on: M14 melanoma
NCI-H322M lung = tested on: NCI-H322M lung
SF-539 CNS = tested on: SF-539 CNS

SMILES	growth (NCI-H23 lung)	growth (NCI-H226 lung)	growth (HOP-62 NSCLC)	growth (NCI-H460 lung)	growth (HOP-92 NSCLC)	growth (NCI-H522 lung)	growth (A549/ATCC NSCLC)	growth (786-0 renal)	growth (COLO 205 colon)	growth (DU-145 prostate)	growth (K-562 leukemia)	growth (MALME-3M melanoma)	growth (MDA-MB-231 breast)	growth (RXF 393 renal)	growth (SF-268 CNS)	growth (SF-295 CNS)	growth (UACC-257 melanoma)	growth (M14 melanoma)	growth (NCI-H322M lung)	growth (SF-539 CNS)
N#CCc1ccc(CC#N)cc1	103% (inactive)	90.4% (inactive)	88.4% (inactive)	101% (inactive)	3.82% (active)	91.5% (inactive)	82.1% (inactive)	97.5% (inactive)	111% (inactive)	116% (inactive)	95.5% (inactive)	118% (inactive)	96.7% (inactive)	106% (inactive)	105% (inactive)	100% (inactive)	89% (inactive)	98.1% (inactive)	–	–
CC(=O)C(N)Cc1ccccc1 (stereo unspecified)	98.3% (inactive)	–	85.1% (inactive)	–	86.3% (inactive)	91.7% (inactive)	67.9% (inactive)	96.5% (inactive)	97.8% (inactive)	99.3% (inactive)	98.8% (inactive)	105% (inactive)	105% (inactive)	101% (inactive)	105% (inactive)	102% (inactive)	73.3% (inactive)	90.1% (inactive)	106% (inactive)	100% (inactive)
C=C1C(=O)OC2CC3(C)OC3C3OC3C3=CC(OC3=O)C12 (stereo unspecified)	93.8% (inactive) and 101% (inactive)	–	96.8% (inactive) and 115% (inactive)	114% (inactive) and 105% (inactive)	9.95% (active)	-74.9% (active) and -76.6% (active)	93.1% (inactive) and 105% (inactive)	96% (inactive) and 108% (inactive)	-77.1% (active)	109% (inactive) and 111% (inactive)	-0.414% (active) and 6.29% (active)	-53.4% (active) and -59.2% (active)	104% (inactive) and 107% (inactive)	8.42% (active) and 68.4% (inactive)	99.2% (inactive) and 109% (inactive)	103% (inactive) and 97.9% (inactive)	53.6% (inactive) and 82.2% (inactive)	88.3% (inactive) and 91.9% (inactive)	98.7% (inactive) and 101% (inactive)	101% (inactive) and 96.3% (inactive)
Nc1ccc(S(=O)(=O)F)cc1	108% (inactive)	–	109% (inactive)	111% (inactive)	110% (inactive)	96.1% (inactive)	102% (inactive)	94.7% (inactive)	112% (inactive)	107% (inactive)	91.8% (inactive)	95.2% (inactive)	117% (inactive)	100% (inactive)	99.8% (inactive)	102% (inactive)	110% (inactive)	107% (inactive)	–	103% (inactive)
CC1=CC(=O)CCC12CCOC2=O (stereo unspecified)	102% (inactive)	101% (inactive)	99.5% (inactive)	102% (inactive)	102% (inactive)	96.1% (inactive)	97.8% (inactive)	93.9% (inactive)	116% (inactive)	106% (inactive)	97.1% (inactive)	89.9% (inactive)	–	108% (inactive)	103% (inactive)	95.8% (inactive)	97.9% (inactive)	102% (inactive)	–	92.9% (inactive)
COc1ccc2c(c1)c(-c1nc(-c3cn(C)c4ncccc34)cs1)cn2CCCCN1CCOCC1	78.4% (inactive)	70.1% (inactive)	30.9% (inactive)	-31.9% (active)	47.9% (inactive)	3.68% (active)	48.3% (inactive)	-71.7% (active)	-91.7% (active)	46.8% (inactive)	-41% (active)	-59.5% (active)	5.75% (active)	0.734% (active)	52.8% (inactive)	-48.5% (active)	63.5% (inactive)	-66.9% (active)	–	30.8% (inactive)
COC(=O)C1=CO[C@@H](C)[C@@H]2CN3CCc4c([nH]c5cc(OC)ccc45)[C@@H]3C[C@H]12	95.9% (inactive)	94.5% (inactive)	113% (inactive)	99.7% (inactive)	78% (inactive)	–	95.8% (inactive)	108% (inactive)	101% (inactive)	104% (inactive)	97.6% (inactive)	–	97.2% (inactive)	115% (inactive)	98.6% (inactive)	117% (inactive)	95.7% (inactive)	103% (inactive)	–	104% (inactive)
C[C@]12CCC(=O)C[C@@H]1CC[C@@H]1[C@@H]2CC[C@]2(C)[C@@H](OC(=O)N(CCCl)N=O)CC[C@@H]12	29.5% (inactive)	45.8% (inactive)	23.9% (inactive)	-64% (active)	-8.11% (active)	22.3% (inactive)	28.2% (inactive)	14.2% (inactive)	31.8% (inactive)	-53.4% (active)	10.7% (inactive)	57.2% (inactive)	69.6% (inactive)	32.7% (inactive)	12.7% (inactive)	-29.6% (active)	57.5% (inactive)	17.7% (inactive)	–	-28.5% (active)
